# Most compounds without a hit are left out; they make up all but 8.1% or so of the library.
# KB-V1 MDR tox – kills drug-selected multidrug resistant KB-V1 cells | KB-V1 MDR cells viability, CellTiter-Glo, 72 h | Potency, µM (highest dose often 46.1 µM), usual class: cytotoxic | 400,000 compounds, 3.4% hits | AID 1347076; note: % is set by controls: 0 for no effect and ±100 for the full control effect; nearly all actives have a fitted effect of over 60% in size
#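 Drug-selected KB-V1 cells, grown in DMEM lacking phenol red with 10% FBS, receive compound titrations; after three days at 37 degrees C, surviving cell ATP is quantified by CellTiter-Glo luminescence and responses normalized and curve-fitted.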
# SW480 rereplic – inducers of DNA re-replication in SW480 colon cancer cells; SW480 DNA re-replication, Hoechst DNA content imaging, 48 h; Potency, µM (top dose mostly 46.1 µM), for the others: top-dose re-replication activation, hits mostly activators; 340,000 compounds, 1.8% hits; AID 624297; note: % of control where 0% means no effect; nearly all actives have a fitted effect of over 55% in size
#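 SW480 cells exposed to compounds for 48 hr at 37 C, 5% CO2, then Hoechst-stained 40 min. Nuclear DNA content imaged by fluorescence scanning (405 nm excitation, 500-530 nm emission); re-replication scored as increased high-intensity nuclei.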
# KB-3-1 cytotox – kills parental KB-3-1 adenocarcinoma cells; KB-3-1 viability, CellTiter-Glo ATP luminescence, 72 h; AID 1347075; 400,000 compounds, 1.4% hits; Potency, µM (top dose mostly 46.1 µM), usual class: cytotoxic; note: % is set by controls: 0 for no effect and ±100 for the full control effect; nearly all actives have a fitted effect of over 60% in size
#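 Cells are dispensed, compounds pinned in, plates held at 37 °C for 72 h, then CellTiter-Glo is added and luminescence read after 10 minutes. Cell line: parental KB-3-1 in phenol-red-free DMEM, 10% FBS.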
# MCF10A rerep – induces DNA re-replication in MCF 10a normal breast cells. 350,000 compounds, 2.9% hits. MCF 10A DNA re-replication, Hoechst nuclear intensity, 48 h. Potency, µM (titrated, usually from 46.1 µM), for inactives: at the top dose activity, positive = re-replication, actives largely listed as activators; note: % of control where 0% means no effect; nearly all actives have a fitted effect of over 50% in size
# ELG1 DNA repair – inhibitors of ELG1-dependent DNA repair in HEK293T cells; HEK293T ELG1-luciferase reporter, luminescence, 16 h; DNA damage induced by 5-fluorouridine; Potency, µM (series often up to 46.1 µM), for inactives: at the top dose activity change, negative = inhibition, hits mostly inhibitors; 330,000 compounds, 2.3% hits; AID 504467; note: % is set by controls: 0 for no effect and ±100 for the full control effect; nearly all actives have a fitted effect of over 55% in size
#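 Cells (2,000 per well) received 5-fluorouridine plus test compound or DMSO and were incubated 16 hr at 37 °C, 5% CO2. Luciferase activity was read by luminescence 30 min after ONE-Glo addition; signal suppression marked inhibition of damage-induced ELG1 function.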
# Active calls of the source: *; i = inactive; ? = inconclusive; · = no result given. Calls come from the whole dose curve; as a rule, active = well fitted curve in the direction sought with a large enough effect; inconclusive = small, poorly fitted or top-dose-only effect, or another doubt; inactive = no such curve, though single readings can be large; an effect the other way counts as inactive or inconclusive. Potency is the fitted concentration of half-maximal effect.
SMILES,KB-V1 MDR tox,SW480 rereplic,KB-3-1 cytotox,MCF10A rerep,ELG1 DNA repair
O=S(=O)(c1ccccc1)N(Cc1nc(-c2ccccc2)no1)C1CCCCC1,10µM*,4%,26µM*,27%,-19%
C=CCOc1ccc(-c2nc3c(c(=O)[nH]c(=O)n3CCC)n2CCCC)cc1,i,2%,i,28%,0%
Cc1ccc(Cl)cc1N1CCN(C(=O)CSc2nnc3n2C(C)(C)Cc2ccccc2-3)CC1,12µM*,5%,?,13µM*,12µM*
O=C(NC(=S)Nc1ccc(CN2CCOCC2)cc1)c1ccco1,i,-2%,i,-24%,?
Cc1cc(Cl)ccc1NC(=O)COC(=O)c1c(C)noc1C,i,-12%,i,-1%,-1%
Cc1ccc(NC(=O)CSc2nc(C3CCCC3)nc3c2c(=O)n(C)c(=O)n3C)c(C)c1,i,·,i,·,·
O=C1OC(N2C(=O)CC[C@H]2C(=O)Nc2cccc(F)c2)c2ccccc21 (some centres not stated),i,4.1µM*,i,-57%,-5%
CCc1nnc(NC(=O)CCN(c2cc(C)cc(C)c2)S(=O)(=O)c2ccc(Cl)cc2)s1,2.6µM*,26%,?,?,-18%
CC1CCCN(Cc2c(O)ccc3c(=O)c(-c4ccc(Cl)cc4)c(C(F)(F)F)oc23)C1 (configuration not stated),i,·,i,·,·
Cc1ccc(S(=O)(=O)N2CCCCC2)cc1NC(=O)C1CCC1,23µM*,6%,i,10%,18%
Cc1ccc(N=Cc2cc(Cl)cc(Cl)c2O)nc1,i,18µM*,i,?,-12%
Cc1ccc(S(=O)(=O)N(CC(=O)NCc2ccco2)Cc2ccccc2F)cc1,8.2µM*,-26%,i,-1%,0%
O=C(CN(c1ccc2c(c1)OCCO2)S(=O)(=O)c1ccccc1)NCc1ccc(Cl)cc1,3.7µM*,5%,i,?,26µM*
COc1ccc(NC(=O)[C@@H]2CC=C[C@@H]3CCN(Cc4ccccc4)C(=O)[C@@H]32)cc1,?,-17%,i,4%,·
CNc1nc(N2CCc3ccccc32)ncc1F,1.6µM*,-1%,?,-2%,?
CC(C)Cn1c(N)c(C(=O)NCCN2CCOCC2)c2nc3ccccc3nc21,23µM*,0%,i,-5%,?
CCCCN1C(=O)C(=O)N(CC(=O)c2ccc3c(c2)CCCC3)C1=O,?,-13%,i,8%,3%
COc1ccc(O[C@H]2C=C[C@@H](c3ccccc3)O[C@@H]2COC(=O)CC/C(C)=N/O[C@@H](C)c2cn([C@H](CO)Cc3ccccc3)nn2)cc1,·,23%,·,-1%,?
O=C(c1cnc(N2CCCCC2)c2ccccc12)N1CCN(c2ccc(Cl)cc2)CC1,i,·,i,·,·
COc1ccc(-c2cc(=Nc3c(C)n(C)n(-c4ccccc4)c3=O)c3ccccc3o2)cc1,?,-3%,i,3%,?
C=CCn1c(SCC(=O)Nc2cccc3ccccc23)nnc1-c1cnccn1,i,-5%,i,8%,?
CC(=O)Nc1ccc(-c2csc(NC(=O)CCCc3cccs3)n2)cc1,i,0%,i,?,18µM*
CCOC(=O)CN1CC(C)(C)N(CC(=O)OCC)CC1(C)C,?,-2%,i,-3%,·
O=C(NC(=S)Nn1cnc2c(cnn2-c2ccccc2)c1=O)c1ccccc1,i,-7%,?,-1%,11%
CCN(CC)CCOC(=O)c1ccc(N/C=C(/C#N)c2nc(-c3ccc4c(c3)OCO4)cs2)cc1,i,?,i,18µM*,7%
Cc1ccc(NC(=O)CCCSc2nc3ccccc3[nH]2)cc1,?,-2%,i,18%,-23%
S=c1[nH]nc(C2CCCCC2)n1/N=C/c1ccc(Br)cc1,i,-6%,i,?,-28%
Cc1c(C(=O)N/N=C/c2ccccc2)[nH]c2ccc(Cl)cc12,i,21µM*,?,15µM*,10%
CC(=O)Nc1ccc(-c2ccnc3c2CC(C)(C(=O)NCc2ccc(F)c(F)c2)O3)cc1 (configuration not stated),i,·,8.2µM*,·,·

# Screening results: PubChem BioAssay, National Center for Advancing Translational Sciences (NCATS)
